# In the library only some 2.6% were active in any assay of this set; here they are far more common.
# Prx2 Sm inh = inhibitors of Schistosoma mansoni peroxiredoxin 2; Potency, µM; S. mansoni Prx2 activity coupled to TGR/GSH (TGR is thioredoxin glutathione reductase), NADPH fluorescence loss, qHTS; 65,000 compounds, 0.07% hits
#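 Enzyme mix: 100 uM NADPH, 25 nM TGR, 700 uM GSH, 50 nM Prx2 in 100 mM phosphate pH 7.4, 10 mM EDTA, 0.01% Tween-20. 15 min RT with compound; NADPH/GSH added, H2O2 starts reaction; NADPH fluorescence read 8 min.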
# Anthrax LT inh = blocks cellular internalization of anthrax lethal toxin; Potency, µM (titrated, usually from 40 µM), hits mostly inhibitors; 70,000 compounds, 0.67% hits; Cells, anthrax lethal toxin internalization, FRET ratio (460/530); note: nearly all actives have a fitted effect of over 50% in size
# AmpC nodet inh = AmpC beta-lactamase inhibition, detergent-free assay; AmpC nitrocefin hydrolysis, absorbance 480 nm, no detergent; Potency, µM (series often up to 28.7 µM); 71,000 compounds, 1.8% hits; P00811
# Target sequence (P00811 whole entry, looked up): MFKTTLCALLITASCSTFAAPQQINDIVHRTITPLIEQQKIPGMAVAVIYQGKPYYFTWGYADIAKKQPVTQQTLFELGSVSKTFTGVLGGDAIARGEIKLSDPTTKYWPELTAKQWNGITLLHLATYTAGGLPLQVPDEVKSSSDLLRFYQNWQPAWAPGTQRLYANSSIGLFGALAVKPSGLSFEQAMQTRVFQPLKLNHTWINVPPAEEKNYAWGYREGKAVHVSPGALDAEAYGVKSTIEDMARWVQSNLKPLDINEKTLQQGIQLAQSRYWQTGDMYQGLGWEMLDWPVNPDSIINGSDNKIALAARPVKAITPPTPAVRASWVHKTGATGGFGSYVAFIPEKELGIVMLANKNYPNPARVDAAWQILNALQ
#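 AmpC in 20 mM phosphate buffer pH 7.0 was preincubated 15 min at room temperature with compounds. Nitrocefin (800 uM stock) was then added and hydrolysis followed at 480 nm every 20 s for 4 min.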
# AmpC inh det = AmpC beta-lactamase inhibition, detergent assay | P00811 | Potency, µM (series often up to 28.7 µM) | 71,000 compounds, 0.09% hits | purified AmpC, nitrocefin hydrolysis with detergent; active = well fitted curve in the direction sought with a large enough effect; inconclusive = small, poorly fitted or top-dose-only effect
#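 E. coli AmpC (5.3 nM) in 20 mM phosphate pH 7.0 with 0.01% Triton X-100, preincubated 15 min RT with compound; nitrocefin (2 uL of 800 uM stock) hydrolysis followed by 480 nm absorbance every 20 s over 4 min.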
# Numbers stand for hits; – = inactive; ? = inconclusive; · = not tested or not shown; [ ] = dose if it differs, or a comment. Unless noted, calls come from the whole dose curve.
SMILES,Prx2 Sm inh,Anthrax LT inh,AmpC nodet inh,AmpC inh det
O=C(c1ccccc1)N1CCN(Cc2ccccc2Br)CC1,–,–,–,–
CC1CCCN(c2nc3c(c(=O)[nH]c(=O)n3C)n2CCCc2ccccc2)C1 (stereo not drawn),–,?,16µM[single pt active],–
Clc1ccc2c(NC3CCC(N4CCCCC4)CC3)ccnc2c1 (stereo not drawn),–,2.5µM,–[5.75 µM],–[5.75 µM]
CC1=NN(c2ccccc2)C(=O)[C@@H]1N=Nc1ccc([As](=O)(O)O)c(O)c1,?,–[8 µM],–[5.75 µM],–[5.75 µM]
Cn1c(Cn2c(=O)sc3ccccc32)nnc1SCC(=O)N1CCCCCC1,–,?,4µM[single pt active],–
CCOC(=O)N1CCN(C(=O)CSc2nnc(Cn3c(=O)sc4ccccc43)n2C)CC1,–,–,4µM[single pt active],–
CCCN1C(=O)c2cc(C(=O)NCc3ccc(OC)cc3)ccc2C1O (stereo not drawn),–,–,3.2µM[single pt active],–
CCOC(=O)CSc1nnc(Cn2c(=O)sc3ccccc32)n1C,–,–,–,–
CNc1nc(-c2c(C)noc2C)nc2ccccc12,–,–,–,–
COc1ccc(Oc2ncc3ncc(=O)n(Cc4cccc(OC)c4)c3n2)cc1,–,?,–,–
NC(=O)SCC(=O)Nc1cccc(Cl)c1,·,–,7.9µM,–
Oc1c(Cl)ccc(Cl)c1Cl,·,–,–,–
COc1cccc(CNc2ccc3nc(-c4ccc(N)cc4)c(OC)n3n2)c1,–,–,–,–
COc1ccc(C2=NOC(C(=O)Nc3ccc(C)cc3)C2)cc1OC (stereo not drawn),–,–,–,–
COc1cccc(C2c3c(oc4ccccc4c3=O)C(=O)N2CCCN2CCOCC2)c1 (stereo not drawn),–,–,4µM[single pt active],–
O=C(Nc1cccc(F)c1)N1CCC2(CC1)CCN(C(=O)c1cc(C(F)(F)F)cc(C(F)(F)F)c1)CC2,–,?,–,–
CCN1CCN(Cc2ccc(NC(=O)Nc3ccccc3Cl)cc2)CC1,–,–,4µM[single pt active],–
CCOC(=O)C1CCN(CCC(=O)Nc2cccc(Cl)c2)CC1,–,10µM,–,–
CN1CCO[C@H](c2ccccc2)c2ccccc2C1,–,–[3.58 µM],–,–
Cc1ccc(NC(=O)CSC(N)=O)cc1Cl,–,–,13µM,–
CC1CCN(c2nc3c(c(=O)[nH]c(=O)n3C)n2Cc2ccccc2)CC1,–,–,–,–
Cc1c(C)n(C)c2ccc(C(=O)NCc3cccs3)cc12,–,?,4µM[single pt active],–
CCCN1C(=O)c2cc(C(=O)NCCc3cccc(C)c3)ccc2C1O (stereo not drawn),–,?,4µM[single pt active],–
O=C(Nc1cccc(F)c1)N1CC2(CCN(S(=O)(=O)c3ccccc3)CC2)C1,–,?,–,–
Cc1cc(C)c2c(=O)n(CC(=O)N3CCC(N4CCCCC4)CC3)sc2n1,–,3.2µM,–,–
SMILES,Prx2 Sm inh,Anthrax LT inh,AmpC nodet inh,AmpC inh det
CCCS(=O)(=O)N1CCC(C(=O)N2CCN(Cc3ccccc3)CC2)CC1,–,–,–,–
CC(C)CN1CCCC2(CCN(C(=O)c3cccn3C)CC2)C1,–,?,–,–
COc1cccc2c1[C@@H]1CN(CCCCn3c(=O)[nH]c4c(sc5ncc(-c6ccccc6)nc54)c3=O)C[C@H]1CO2,–,25µM,–,–
CCCN1C(=O)c2cc(C(=O)NCc3cccs3)ccc2C1O (stereo not drawn),–,–,4µM[single pt active],–
CN(C)CCCN1c2ccccc2Sc2ccccc21,–,10µM,–,–
CN1C[C@@H](CNC(=O)OCc2ccccc2)C[C@H]2c3cccc4c3c(cn4C)C[C@@H]21,–,?,–,–
Nc1c(S(=O)(=O)O)cc(S(=O)(=O)O)c2ccc(N=Nc3ccccc3)c(O)c12,–,–[8 µM],–[5.75 µM],–[5.75 µM]
CC(C)(C)c1cc(Br)ccc1OCC(=O)Nc1ncn[nH]1,·,7.9µM,–,–
CCOC(=O)C1CCCN(CCC(=O)Nc2cccc(F)c2)C1 (stereo not drawn),–,–,–,–
CC(C)(C)c1ccccc1OCC(=O)Nc1ncn[nH]1,–,?,–,–
Cn1c(Cn2c(=O)sc3ccccc32)nnc1SCC(=O)N1CCOCC1,–,–,4µM[single pt active],–
Cc1ccc(N2C(=O)c3ccc(C(=O)NCCN4CCOCC4)cc3C2=O)cc1,–,–,–,–
Brc1ccccc1CN1CCC(N2CCCCC2)CC1,·,10µM,–,–
Oc1c(Cl)c(Cl)c(Cl)c(Cl)c1Cl,·,20µM,–,–
COc1ccccc1NC(=O)CSc1nnc(Cn2c(=O)sc3ccccc32)n1C,–,–,4µM[single pt active],–
CCc1nccn1S(=O)(=O)c1ccc(OC)c(OC)c1,–,–,4µM[single pt active],–
COc1ccc(NS(=O)(=O)c2ccc3oc(Nc4ccc5c(c4)OCCO5)nc3c2)cc1,–,13µM,3.2µM,–
CCCN1C(=O)c2ccc(C(=O)NCc3ccco3)cc2C1=O,–,–,–,–
CN(c1nnc(N)s1)C1CCCCC1,–,–,4µM[single pt active],–
Cn1c(=O)oc2cc(S(=O)(=O)Nc3ccc4c(c3)OCCO4)ccc21,–,–,–,–
NC(=O)SCC(=O)Nc1ccc(Cl)c(Cl)c1,·,–,5µM,–
CC[n+]1cc(-c2ccccc2)nc(N2CCOCC2)n1,–,–,16µM[single pt active],–
COc1ccc(-c2nnc(SCC(=O)Nc3cccc(Cl)c3)o2)cc1,–,–,7.9µM,–
CNc1nc(-c2ccc(N(C)C)cc2)nc2ccccc12,–,?,–,–
N[C@]1(C(=O)O)CC[C@@H](C(=O)O)C1,–,–,–,–
SMILES,Prx2 Sm inh,Anthrax LT inh,AmpC nodet inh,AmpC inh det
CC(O)C(=O)O (stereo not drawn),·,–,–,–
CS(=O)(=O)N1CCC(C(=O)N2CCC(Cc3ccccc3)CC2)CC1,–,–,13µM,?
Cc1cc(-c2ccc(N=Nc3cc(S(=O)(=O)O)c4ccccc4c3N)c(C)c2)ccc1N=Nc1cc(S(=O)(=O)O)c2ccccc2c1N,·,?,5µM,13µM
O=C1[C@H]2[C@H]3[C@H](O)[C@H](O)C/C(=N/OC[C@@H](O)COCc4ccco4)[C@H]3CC[C@@H]2C(=O)N1C[C@@H]1CCCO1,·,–[1.6 µM],·,·
CCc1nccn1S(=O)(=O)c1ccc(C)c(C)c1,–,–,–,–
NC(=O)c1cc(-c2ccccc2)nc(N2CCOCC2)n1,·,–,?,–
O=C(c1csnn1)N1CCC2(CCN(Cc3cc(C(F)(F)F)cc(C(F)(F)F)c3)CC2)CC1,–,–,–,–
CC(C)CCOc1cccc(C2c3c(oc4ccccc4c3=O)C(=O)N2CCCN2CCOCC2)c1 (stereo not drawn),–,–,–,–
COc1ccc(C2=NOC(C(=O)Nc3cc(C)nn3-c3ccccc3)C2)cc1OC (stereo not drawn),–,–,4µM[single pt active],–
C=CC[C@@H]1C=C[C@@H](O/N=C(/C)CCC(=O)OC[C@@H]2O[C@H](C#Cc3ccccc3)C=C[C@@H]2Oc2ccc(C)cc2)[C@@H](CO)O1,·,–[1.6 µM],·,·
COc1ccccc1-c1ccc2ncnc(N(C)Cc3ccco3)c2c1,–,?,–,–
CCCCNc1nc(N(C)c2ccccc2)nc(-n2ccnc2)n1,–,13µM,–,–
NC(N)=NC[C@@H]1COC2(CCCCC2)O1,–,–[3.58 µM],–,–
CC[C@H](CO)NC(=O)[C@@H]1C=C2c3cccc4[nH]cc(c34)C[C@@H]2N(C)C1,–,?,–,–
